Laboratory results: PubChem BioAssay AID1030 (National Center for Advancing Translational Sciences (NCATS), 2008)
Screen size: about 220,000 compounds; about 16,000 (7.3%) were called active. Not shown: some 25% with an inconclusive outcome. What follows is part of a selection rich in actives, with near analogues and random picks from the rest. A number with no mark means an inactive call. Calls follow the shape of the dose curve; as a rule, active = well fitted inhibition curve with a large enough effect (not every such curve was filed as active); inconclusive = small, poorly fitted or top-dose-only effect, or another doubt; inactive = no such curve, though single readings can be large or run the other way.

target: Aldehyde dehydrogenase 1A1 (Homo sapiens) (UniProt P00352); test: qHTS Assay for Inhibitors of Aldehyde Dehydrogenase 1 (ALDH1A1); conditions: Purified ALDH1A1, NADH fluorescence, propionaldehyde substrate; series mostly up to 75.3 µM; activity, negative = inhibition: at the top concentration;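 as to activity, negative = inhibition: plate controls were no enzyme wells and a reference inhibitor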
Potency is read from the fitted curve at half-maximal effect.

Aldehyde dehydrogenase 1A1 (Homo sapiens), sequence (P00352 whole entry, looked up): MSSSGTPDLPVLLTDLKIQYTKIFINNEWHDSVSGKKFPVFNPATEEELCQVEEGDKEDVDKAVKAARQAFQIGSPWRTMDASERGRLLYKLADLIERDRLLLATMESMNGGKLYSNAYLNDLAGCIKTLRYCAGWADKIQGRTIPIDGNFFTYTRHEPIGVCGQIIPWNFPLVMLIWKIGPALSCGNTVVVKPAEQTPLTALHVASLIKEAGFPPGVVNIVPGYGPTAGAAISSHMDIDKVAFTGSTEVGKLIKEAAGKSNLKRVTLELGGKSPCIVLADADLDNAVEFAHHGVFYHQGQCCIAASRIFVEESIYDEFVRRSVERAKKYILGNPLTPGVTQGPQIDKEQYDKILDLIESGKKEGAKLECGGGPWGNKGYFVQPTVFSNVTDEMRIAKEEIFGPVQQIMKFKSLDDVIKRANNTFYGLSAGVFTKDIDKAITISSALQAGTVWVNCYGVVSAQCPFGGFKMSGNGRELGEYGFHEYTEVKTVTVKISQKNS

SMILES | Potency | activity, negative = inhibition
COc1ccc(-c2csc(NC(=O)COC(=O)Cc3ccc(Cl)cc3Cl)n2)cc1 | – | 7.91%
CCC(=O)c1ccc(OCC(O)CN2CC(C)OC(C)C2)cc1 (stereo not given) | – | -13.7%
CCOC(=O)c1c(NC(=O)c2ccc(N3CCOCC3)c([N+](=O)[O-])c2)sc(C)c1C | – | -13.7%
COc1ccccc1N1CCN(Cc2ccc(OC)c3ccccc23)CC1 | – | -4.71%
CN(C)S(=O)(=O)Oc1ccccc1C(=O)Nc1ccccc1Cl | – | 8.77%
O=C(CNS(=O)(=O)c1ccccc1)NCC(=O)OCc1ccccc1F | – | -0.533%
Clc1ccc(-c2ncc3ccccn23)c(Cl)c1 | – | -5.79%
Cc1ccnc(NC(=O)c2ccoc2C)c1 | – | 7.63%
CN(C)/C=C(/C(=O)c1ccc(F)cc1)S(=O)(=O)c1ccc(F)cc1 | – | -0.904%
C=C(C(C)=O)C(O)c1cccs1 (stereo not given) | – | -5.62%
CCCCOc1ccc(C(=O)NCc2ccncc2)cc1 | – | 8.81%
O=C(Nc1ccc(Cl)cn1)c1ccc2c(c1)OCCO2 | – | 3.42%
O=C(CSc1nnc2ccccn12)c1ccccc1 | 10 µM (active) | –
Cc1cc(C(=O)COC(=O)c2cccs2)c(C)n1-c1c(C)n(C)n(-c2ccccc2)c1=O | 20 µM (active) | –
CC(CCc1ccccc1)NC(=O)c1ccc(Br)o1 (stereo not given) | – | -52.6%
Cc1ccnc(N)c1 | – | -5.54%
CC1CCCCC1NC(=O)CCS(=O)(=O)c1cccc2nonc12 (stereo not given) | 10 µM (active) | –
Cc1nn(CC(=O)Nc2ccc(C#N)cc2)c(C)c1[N+](=O)[O-] | – | -1.5%
CC1(C)CCCC2=C1CC1C(=O)N(c3ccccc3)C(=O)C1C2 (stereo not given) | – | -2.61%
O=C1CC(N2CCN(c3ccc(F)cc3)CC2)C(=O)N1c1ccccc1 (stereo not given) | – | -3.2%
Cc1cc(C)cc(NC(=O)N2CCCCCCC2)c1 | – | -1.68%
CCCC(=O)Nc1nc2ccc(NC(=O)c3c(F)c(F)c(OC)c(F)c3F)cc2s1 | – | 5.83%

SMILES | Potency | activity, negative = inhibition
COc1ccccc1NC(=O)COC(=O)Cc1ccc(S(=O)(=O)N2CCCCC2)s1 | – | -5.93%
C[C@@H](Nc1nc(-c2ccccc2)nc2c1oc1ccccc12)C(=O)O | 7.08 µM (active) | –
Nc1ccccc1Sc1cc(Cl)nnc1Cl | 25.1 µM (active) | –
Cc1nn2c(c1-c1ccccc1)N=C(c1ccco1)CC2c1ccccc1 (stereo not given) | 22.4 µM (active) | –
COC(=O)COc1ccc(S(=O)(=O)N2CCOCC2)cc1 | – | 10.5%
Cc1cc(C(=O)NNC(=O)CCC2CCCCC2)c(C)o1 | – | -3.14%
CC1(C)C(c2cccs2)=[N+]([O-])C2(CCCCC2=O)N1O (stereo not given) | 22.4 µM (active) | –
CCOC(=O)NC(=O)C(=CNc1cccc(OC)c1)C(=O)NC(=O)OCC | – | -4.91%
COc1ccccc1N1CCN(C(=O)CN(Cc2ccc(Cl)cc2)S(C)(=O)=O)CC1 | – | 3.38%
O=C(Nc1nnc(Cc2ccc(Cl)cc2)s1)c1cccnc1 | – | -0.189%
O=C(c1ccc(N2CCOCC2)c([N+](=O)[O-])c1)N1CCN(S(=O)(=O)c2cccs2)CC1 | – | -2.66%
Cc1cccc(N(CC(=O)N2CCOCC2)S(C)(=O)=O)c1 | – | -2.38%
Cc1cc(C)cc(NC(=O)COC(=O)c2cc(C)oc2C)c1 | – | 4.92%
CC(NC(=O)CC1SC(N)=NC1=O)c1ccccc1 (stereo not given) | – | -6.24%
CCc1nnc(NS(=O)(=O)c2ccc(NC(=S)NC(=O)c3cccs3)cc2)s1 | 25.1 µM (active) | –
O=S(=O)(NC1CC1)c1ccc2c3c(cccc13)CC2 | – | -5.31%
Cc1cccc(C)c1NC(=O)CNC(=O)Cc1ccc(Br)cc1 | – | 7.71%
COc1ccc(-c2nc3c(c4c2C[C@H](c2ccccc2)OC4)CN(C(=O)c2cccnc2)CC3)c(C)c1 | 0.355 µM (active) | –
CC(C)(C)c1nc(NCC2CCCO2)c2nnn(Cc3ccccc3)c2n1 (stereo not given) | – | 6.84%
Cc1ccc(C(NC(=O)N2CCCC2)C(Cl)(Cl)Cl)cc1F (stereo not given) | – | 8.02%
O=C(NC(=S)Nc1ccc(S(=O)(=O)N2CCOCC2)cc1)c1ccccc1[N+](=O)[O-] | 7.94 µM (active) | –
Cc1cc(C(=O)N/N=C/c2ccccc2[N+](=O)[O-])c(C)o1 | – | -5.15%

SMILES | Potency | activity, negative = inhibition
CCc1ccc(NC2Nc3cc(C)nn3S2)cc1 (stereo not given) | 10 µM (active) | –
O=C(/C=C/c1cc2c(cc1Br)OCO2)NCc1ccc(Cl)cc1 | – | -10.2%
O=C(CCc1ccccc1)Nc1nn[nH]n1 | – | -3.34%
O=C(O)COc1c(Cl)cc(Cl)c2cccnc12 | – | -8.71% [at 13.5 µM]
CN1C(=O)CC(N2CCN(c3ccccn3)CC2)C1=O (stereo not given) | – | -14.7%
CCN(CC(=O)Nc1ccc(Cl)c(S(=O)(=O)N(C)C)c1)Cc1nc2ccccc2c(=O)[nH]1 | 25.1 µM (active) | –
COc1cccc2c(N/N=C/c3ccco3)cc(C)nc12 | – | -13.1%
CC(NC(=O)COC(=O)c1ccc2c(c1)OCO2)c1ccccc1 (stereo not given) | – | -4.82%
COc1ccccc1CSc1nc2ccccc2[nH]1 | – | 4.43%
COc1ccc(-c2csc(Nc3ccccn3)n2)cc1 | – | -0.0234%
CN1CCN(c2ccc(NC(=O)c3ccc4c(c3)OCCO4)cc2Cl)CC1 | – | -6.09%
O=S(=O)(NCCc1ccccc1)c1ccccc1 | – | -12.5%
COc1cc(N2C(=O)c3ccccc3C2=O)c(Cl)cc1C(=O)OCC(=O)N1CCOCC1 | – | -4.16%
COc1cccc(/C=N/NC(=O)c2cccc([N+](=O)[O-])c2)c1OS(=O)(=O)c1ccc(C)cc1 | – | -5.06%
CCN(CCn1cccn1)Cc1nc(-c2ccc(C(=O)OC)cc2)no1 | – | 5.91%
CC(CC(=O)O)C(=O)c1ccc(Cl)c([N+](=O)[O-])c1 (stereo not given) | – | 8.97%
[O-][n+]1c2c(nn1-c1ccc(Cl)c(Cl)c1)-c1nonc1CC2 | – | 12.6%
Cn1c(=O)cc(OCC(=O)N2CCN(c3ccccc3F)CC2)c2ccccc21 | – | -15.9%
Cc1csc(NC(=S)Nc2cccc(Cl)c2)n1 | – | -11%
CC1(C)Oc2ccc3ccc(=O)oc3c2/C(=C/NCCO)C1=O | 25.1 µM (active) | –
O=C(c1cc(=O)c2ccccc2o1)N1CCN(c2ccccc2)CC1 | – | -7.27%
CC(C)C(=O)Nc1c(O)c2ccccc2[nH]c1=O | – | -14.2%

SMILES | Potency | activity, negative = inhibition
CCOc1ccc(S(=O)(=O)Nc2nc3cc(OC)ccc3s2)cc1 | – | -16.8%
Cn1c(CC(=O)Nc2ccccc2)nnc1SCC(=O)c1ccccc1 | 7.08 µM (active) | –
O=C1CCCCC(=O)c2ccccc2N1 | – | -2.2%
O=C(CS(=O)(=O)Cc1ccccc1)NCC1CCCO1 (stereo not given) | 25.1 µM (active) | –
CCCC(C)C(=O)NCc1ccncc1 (stereo not given) | – | -0.695%
COc1cccc(Cn2c(=O)c(-c3cc(F)cc(F)c3)nc3cnc(OC)nc32)c1 | – | -9.66%
CS(=O)(=O)N1CCC(C(=O)N2CCN(c3ccccc3)CC2)CC1 | – | -3.06%
CN(NC(=O)C1CC(=O)N(c2ccccc2)C1)C1=NS(=O)(=O)c2ccccc21 (stereo not given) | – | 21.9%
Cc1cc(/C=C2/SC(=O)N(CC(=O)N3CCCC3)C2=O)ccc1N1CCOCC1 | – | 5.53%
COc1ccc(/C=C(/NC(=O)c2ccc(C)cc2)c2nc3ccccc3[nH]2)cc1OC | – | 0.538%
CCOc1ccc(CCNC(=O)C(CC)n2nc(C)n3c(cc4sccc43)c2=O)cc1OCC (stereo not given) | 31.6 µM (active) | –
O=C(NCCCN1CCOCC1)c1ccccc1NS(=O)(=O)c1ccc(Br)cc1 | – | 6.72%
CCCOc1ccc(NC(=O)CC2C(=O)N(C)C(=S)N2Cc2ccc3c(c2)OCO3)cc1 (stereo not given) | – | 4.02%
COc1cc(C(=O)NCc2ccc3c(c2)cc(C)n3C)cc(OC)c1OC | – | 3.23%
COc1cccc(OC)c1C(=O)Nc1ccc(N2CCCCC2)cc1 | – | -1.34%
O=C(Nc1cccnc1)c1ccc(Cl)cc1[N+](=O)[O-] | – | 3.9%
COC(=O)NNC1=CC(=O)CC(C)(C)C1 | – | 1.03%
COCc1c(C(=O)OCc2c(C)noc2C)oc2ccccc12 | – | -8.05%
O=C(NCc1ccccc1Cl)C1CCN(S(=O)(=O)N2CCOCC2)CC1 | – | -1.99%
O=C(Nc1cc(Cl)cc(Cl)c1)C(NCCCO)c1ccccc1 (stereo not given) | 1.26 µM (active) | –
Cc1cc(C(=O)CC#N)c(C)n1-c1c(C)n(C)n(-c2ccccc2)c1=O | – | 17.2%
Clc1ccc(CN2CCN(/N=C/c3cccnc3)CC2)cc1 | – | 5.02%

SMILES | Potency | activity, negative = inhibition
CC(CNC(=O)c1ccc(N)cc1)NC(=O)c1ccc(N)cc1 (stereo not given) | – | 12.3%
Cc1ccc(C(=O)COC(=O)CCCC(=O)NC2CCCCC2)cc1[N+](=O)[O-] | – | -7.14%
O=C1CC(=O)Nc2cc(S(=O)(=O)N3CCN(c4cccc(C(F)(F)F)c4)CC3)ccc2N1 | – | -2.99%
COc1ccc(NS(=O)(=O)c2cc(NC(=O)CC(=O)c3ccc([N+](=O)[O-])cc3)ccc2C)cc1 | – | 2.71%
CCOC(=O)c1c(/N=C/C2C(=O)CC(C)(C)CC2=O)sc(C)c1C | 2.24 µM (active) | –
O=C(CN1C(=O)c2ccccc2S1(=O)=O)N1CCc2ccccc21 | – | -7.06%
O=c1cc(-c2ccccc2)nc(N2CCCCC2)[nH]1 | – | -8.51%
COc1cccc(NC(=O)CN(C)CC(=O)Nc2ccc3c(c2)CCC3)c1 | – | -7.54%
Cc1ccc(C(=O)N2CCN(C(=O)N3CCOCC3)CC2)cc1 | – | -11.9%
CN(C)NC(=O)C(NC(=O)c1ccc(N)cc1)C12CC3CC(CC(C3)C1)C2 (stereo not given) | – | 6.96%
CCC(CC)NC(=O)CSc1nnc(-c2c[nH]c3ccccc23)o1 | – | 8.75%
Cc1cc(NC(=O)CSc2nc3cc(Cl)ccc3c(=O)n2Cc2ccco2)no1 | – | -5%
COC(=O)c1ccccc1NC(=O)c1ccccc1NS(C)(=O)=O | – | -2.49%
O=C(Nc1cccc(OCC(=O)N2CCOCC2)c1)C1CCCCC1 | – | 4.85%
CC(=O)NCCc1nc2cc(NC(=O)c3ccccc3)ccc2n1C | – | -1.52%
CCN(CC)S(=O)(=O)c1ccc(N(C)Cc2cccc(OC)c2OC)nc1 | – | -13%
Cc1cc(-c2n[nH]c(=S)n2/N=C/C(Br)=C/c2ccccc2)n[nH]1 | 17.8 µM (active) | –
CNC(=S)N1CCC(NC(=O)C(Cc2ccc(F)cc2)NC(C)=O)CC1 (stereo not given) | – | 0.163%
O=C(c1ccco1)N1CCC2(CC1)CCN(c1ncccn1)CC2 | 25.1 µM (active) | –
COc1ccc(CCNC(=O)CN(c2ccccc2)S(C)(=O)=O)cc1 | – | 2.48%
CCOC(=O)c1cc2ccccc2nc1C | – | 5.37%
NC(=O)COc1ccc(C23CC4CC(CC(C4)C2)C3)cc1 | – | -1.21%
